# Inconclusive results are not listed. Calls of active or inactive are those of the source.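 Rule for the calls: active = viability at or below 27.92% in each of two runs, the all-compound median minus 4 SD; inconclusive = no clear call, values can overlap the other calls; inactive = the rest.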
# Test: viability of PTEN-null HCT116 cells – cell-based, HCT116 clonal line, CellTiter-Glo, pilot screen (AID 824);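 note: 0% = 20 µM Hyamine control and 100% = vehicle cell control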
# Details: HCT116 PTEN-deleted viability, 60 h, at 10 µM, hits give low values
row,SMILES,viability
1,CSc1nnc2c(n1)OC(c1ccc(C(=O)O)cc1)N(C(C)=O)c1ccccc1-2 (centres undefined),96.6% (inactive)
2,CC(C)CNC1=CC(=O)CC(c2ccco2)C1 (centres undefined),93.8% (inactive)
3,CCOC(=O)c1ccc2nc(NC(=O)C(C)C)sc2c1,80% (inactive)
4,CCCOC(=O)C1=C(C)NC2=C(C(=O)CC(C)(C)C2)C1c1ccc(N(C)C)cc1 (centres undefined),80.9% (inactive)
5,CCOC(=O)N1CCN(C(=O)Cn2ncc3ccccc32)CC1,89.4% (inactive)
6,O=C(NC(Nc1ncccn1)C(=O)c1ccccc1)c1ccccc1 (centres undefined),98.5% (inactive)
7,CCCCn1c(CCNC(=O)CC)nc2ccccc21,101% (inactive)
8,CCOC(=O)N1CCN(C(=O)CCSc2ccccc2)CC1,97% (inactive)
9,O=C(Nc1nc2c(Cl)ccc(Cl)c2s1)c1ccco1,85.2% (inactive)
10,O=C(CSCC(=O)N1CCOCC1)Nc1ccccc1,97.8% (inactive)
11,CCOC(=O)CSc1nnc(Cn2c(=O)sc3ccccc32)n1-c1ccccc1C,96% (inactive)
12,CC1(C)CC(=O)c2sc(NC(=O)CN3C(=O)CCC3=O)nc2C1,103% (inactive)
13,Cc1cc(NC(=O)NC2(C(F)(F)F)Oc3ccc(Cl)cc3O2)no1 (centres undefined),42.5% (inactive)
14,CN1CCN(CCCNC(=O)c2ccc3c(c2)N(Cc2ccccc2)CCS3)CC1,67.4% (inactive)
15,O=C(NC(O)C(=O)c1ccccc1)c1cccs1 (centres undefined),101% (inactive)
16,Cc1ccc(-c2nc(CS(=O)(=O)CC(=O)N3CCc4ccccc4C3)c(C)o2)cc1,68.9% (inactive)
17,COc1ccccc1N1CSC2=C(C#N)C(c3ccc(SC)cc3)CC(=O)N2C1 (centres undefined),94.7% (inactive)
18,COc1ccc(Cl)cc1C(=O)N(Cc1nc(-c2cccc(C)c2)no1)C(C)C,57.6% (inactive)
19,CCOc1cccc(C(=O)Nc2cccc(-c3nnc(-c4ccccc4)o3)c2)c1,48.5% (inactive)
20,CC1C(c2ccccc2)=[N+]([O-])C2(CCCC2)N1O (centres undefined),96.6% (inactive)
21,CC(=O)c1cccc(NC(=O)C2CCCC2)c1,95.4% (inactive)
22,O=C(NCCN1CCCCC1)c1ccc2c(c1)OCCO2,99% (inactive)
23,O=C(NCc1ccco1)C1CCN(S(=O)(=O)c2cccc3cccnc23)CC1,93.8% (inactive)
24,CCSC1=C(C#N)C(c2ccccc2C)CC(=O)N1 (centres undefined),87.7% (inactive)

# — PubChem BioAssay
